# According to PubChem BioAssay AID881 (National Center for Advancing Translational Sciences (NCATS), 2007):
# Screen size: about 110,000 compounds; about 610 (0.55%) were called active. Not shown: some 3% with an inconclusive outcome. Shown is part of a subset that was picked to be rich in actives. Entries that show only a call come without a potency. Values without a mark were called inactive. Calls follow the shape of the dose curve; as a rule, active = well fitted inhibition curve with a large enough effect; inconclusive = small, poorly fitted or top-dose-only effect; inactive = no such curve, though single readings can be large or run the other way.
# Molecular target: Polyunsaturated fatty acid lipoxygenase ALOX15B (Homo sapiens) (UniProt O15296)
# Sequence (O15296 whole entry, looked up): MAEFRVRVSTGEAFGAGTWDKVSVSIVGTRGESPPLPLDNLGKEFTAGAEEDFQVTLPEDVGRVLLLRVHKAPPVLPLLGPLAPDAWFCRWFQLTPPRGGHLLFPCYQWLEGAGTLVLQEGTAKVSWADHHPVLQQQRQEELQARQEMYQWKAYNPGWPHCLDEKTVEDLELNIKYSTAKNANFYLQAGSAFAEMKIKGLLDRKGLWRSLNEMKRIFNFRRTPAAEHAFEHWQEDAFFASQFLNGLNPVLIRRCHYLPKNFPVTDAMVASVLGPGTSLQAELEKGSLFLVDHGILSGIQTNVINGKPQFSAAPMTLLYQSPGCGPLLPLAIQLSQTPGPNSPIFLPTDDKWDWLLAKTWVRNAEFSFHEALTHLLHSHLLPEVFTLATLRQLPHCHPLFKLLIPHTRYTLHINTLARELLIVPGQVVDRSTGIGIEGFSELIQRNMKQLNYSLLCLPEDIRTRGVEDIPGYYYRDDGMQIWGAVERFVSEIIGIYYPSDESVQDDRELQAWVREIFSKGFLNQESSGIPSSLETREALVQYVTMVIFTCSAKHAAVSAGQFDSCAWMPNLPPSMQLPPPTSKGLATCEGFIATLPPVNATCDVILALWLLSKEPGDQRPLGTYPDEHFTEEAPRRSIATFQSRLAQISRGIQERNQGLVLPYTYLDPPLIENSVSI
# Test: qHTS Assay for Inhibitors of 15-hLO-2 (15-human lipoxygenase 2); also: nearly all actives have a fitted effect of over 60% in size
# Conditions: purified 15hLO-2, xylenol orange hydroperoxide absorbance; series mostly up to 57.1 µM
# Description: Assay Overview: NIH Molecular Libraries Screening Centers Network [MLSCN] NIH Chemical Genomics Center [NCGC] MLSCN Grant: MH081283-01A1 PI Name: Holman, T.R., University of California, Santa Cruz Human lipoxygenase 15hLO-2 is a member of the closely related lipoxygenase family of enzymes which catalyze the site-specific oxidation of arachidonic acid to various hormone precursor molecules and as such is a candidate for drug development in a variety of disease areas, such as cancer and inflammation. Inhibition of 15hLO-2 activity was screened by utilizing arachidonic acid as a substrate. The extent of hydroperoxide product formation was measured by a secondary chromogenic reaction in which xylenol orange (XO, Sigma-Aldrich, cat. number 39,818-7) reacts with the ferric ions produced from the reaction between the hydroperoxide and ferrous ions. The Fe(III)-XO complex is characterized with red-shifted absorbance at 560 nm. A purified preparation of human 15hLO-2 was supplied by Professor Ted Holman, University of California, Santa Cruz.
# Assay Protocol: Buffer: 25 mM Hepes pH 7.5, 0.01% Triton X-100. Reagents/Controls: Buffer in columns 3 and 4 as negative control (no enzyme). Substrate solution: 45 uM arachidonic acid (Sigma-Aldrich, St. Louis, MO) final concentration dispensed throughout the plate. Enzyme: 50 nM 15hLO-2 final concentration in columns 1, 2, 5-48. Column 1 is neutral (100% activity). Column 2 contained pin-transferred titration of NDGA (nordihidroguaiaretic acid, Sigma-Aldrich, N 5023, top concentration 10 mM in DMSO, then 1:2 dilution in duplicate). (Dilution factor: 23 nL into 4 uL.) Chromogenic detection reagent (divalent iron/xylenol orange, Fe-XO): 200 uM xylenol orange plus 300 uM ferrous ammonium sulfate prepared freshly in 50 mM sulfuric acid. Assay Steps: Three uL of enzyme were dispensed to 1536-well Greiner black clear bottom plates. Compounds and controls (23 nL) were transferred via Kalypsys PinTool. The plates were incubated for 15 min at room temperature, and then 1 uL of substrate solution was added to start the reaction. After room temperature incubation for 90 minutes, 4 uL of Fe-XO solution was added to each well followed by a short spin (1000 rpm, 15 sec) and the plates were then incubated for 30 min. The absorbance at 405 and 573 nm were measured using ViewLux (Perkin-Elmer) High-throughput CCD imager and absorbance protocol settings. The 573-to-405 absorbance ratio was used to compute reaction progress.
# Potency is read from the fitted curve at half-maximal effect.
SMILES,"activity change, negative = inhibition",Potency
Cc1ccc(/C=N/NC(=O)c2sccc2OCc2ccc(F)cc2)cc1,inactive,
CCOC(=O)C1=C(C)Nc2sc(C(=O)c3ccc(Br)cc3)c(N)c2C1c1ccc(C(=O)OC)cc1 (centres undefined),inactive,
O=C(c1cccc(N2CCCC2=O)c1)N1CCOCC1,inactive,
COC(=O)CSc1snnc1-c1ccc(Cl)c(Cl)c1,inactive,
COc1cnc(SCc2ccc(Cl)c(Cl)c2)nc1Cl,inactive,
NNc1nnc(NN)c2ccccc12,35% [at 0.0915 µM],
CCN1C(=O)/C(=C\N2CCN(c3ccccc3)CC2)SC1=S,inactive,
COc1ccc(Nc2nc(-c3ccccc3)cs2)cc1,inactive,
C(=N/N1CCN(c2ccccc2)CC1)/c1cccs1,inactive,
CCOC(=O)Cn1c(-c2cccnc2Cl)nc2ccccc21,inactive,
C=CCC1CCC(=O)N2CCCC12 (centres undefined),-5.32% [at 0.0915 µM],
O=C(NCc1ccco1)C1CCCN(S(=O)(=O)c2ccccc2)C1 (centres undefined),inactive,
O=c1c2ccccc2nc2n1C(CSCc1ccccc1)CS2 (centres undefined),inactive,
CCN1C(=O)/C(=C2/Sc3ccccc3N2CCCS(=O)(=O)O)SC1=S,,15.8 µM (active)
COc1ccc([N+](=O)[O-])cc1N(CC(O)Cn1nnc2ccccc21)S(=O)(=O)c1ccc(C)cc1 (centres undefined),inactive,
COc1ccccc1N=C(C)C1=C(O)COC1=O,inactive,
CCc1ccc(C(=O)CSc2nnc(C)c(=O)[nH]2)cc1,inactive,
Cc1ccc(F)c(NC(=O)CCc2ccccc2)c1,inactive,
Cc1cccc([C@H]2[C@@H]3C=CC[C@@H](C)[C@@H]3C(=O)N2Cc2ccccc2)c1,-6.63% [at 0.0915 µM],
Cc1ccc(-c2csc(NC(=O)Cc3cccs3)n2)cc1C,inactive,

SMILES,"activity change, negative = inhibition",Potency
COc1ccc(N(CC(=O)NC2CCCCC2)S(=O)(=O)c2c(C)[nH]c(=O)[nH]c2=O)cc1,inactive,
COc1ccc(-c2c(C)cc3oc(=O)cc(-c4ccccc4)c3c2C)cc1OC,-3.53% [at 0.0915 µM],
Cc1cccc(-n2cnc(C(=O)Nc3cccnc3)c2)n1,inactive,
Cc1c(O)c(Br)c(C)c(O)c1Br (tested in a mixture with another compound),,2 µM (active)
Cc1cccc(-n2ncc(C#N)c2-n2cccc2)c1,inactive,
COc1ccc(Oc2c(Cl)cnn(-c3ccccc3)c2=O)cc1,inactive,
CCCCN1C(=O)/C(=C2/C=CC=CN2C)SC1=S,inactive,
Oc1c(Cl)cc(Cl)c(Cl)c1Cc1c(O)c(Cl)cc(Cl)c1Cl,,10 µM (active)
COc1ccc(Nc2nc(=O)[nH]nc2C)cc1,inactive,
C=CCNC(=S)NNc1ncnc2sc3c(c12)CC(C)(C)OC3,inactive,
CCCSc1nsc(N)n1,inactive,
CCN1CCN(C(=O)/C=C\C(=O)O)CC1,inactive,
Cc1ccc(CNC(=O)CCNC(=O)Cn2ccc3ccccc3c2=O)cc1,inactive,
O=C(OC1CCCCC1=O)c1cccc(S(=O)(=O)NCc2ccccc2)c1 (centres undefined),inactive,
CC(C)(CNC(=O)c1cc(=O)[nH]c2ccccc12)N1CCOCC1,inactive,
COc1cc(OC)cc(C(=O)NC(=S)N2CCN(c3ccc(C(F)(F)F)cc3[N+](=O)[O-])CC2)c1,inactive,
NS(=O)(=O)c1ccc(CCNC(=O)Nc2ccc(Cl)cc2)cc1,inactive,
CCOC(=O)c1cnc(SC)nc1Sc1ccc(Cl)cc1Cl,inactive,
CCCNC(=O)NCc1ccc(N2CCCC2=O)cc1,inactive,
CCC(C)N1C(=O)S/C(=C/c2ccc(Sc3nc4ccccc4[nH]3)o2)C1=O (centres undefined),inactive,

SMILES,"activity change, negative = inhibition",Potency
CC(C)CCSc1ncnc2c1oc1nc3c(cc12)COC(C)(C)C3,inactive,
Cc1ccc(-c2csc(NC(=O)c3cccs3)n2)cc1,inactive,
CS(=O)(=O)N(CC(=O)Nc1ccc(F)cc1F)c1cccc([N+](=O)[O-])c1,inactive,
CCCNC(=S)NC1CC2CCCC(C1)N2CC(C)C (centres undefined),inactive,
Cc1nc2ccccc2c(=O)n1CCCn1ccnc1,9.49% [at 11.4 µM],
O=C(Nc1ccccc1)c1ccccc1NC(=O)C(F)(F)F,inactive,
CCC(=O)Nc1ccc(C(=O)Nc2cccc(OC)c2)cc1,inactive,
COc1ccc(Nc2ncnc3ccc(OC)cc23)cc1,12% [at 0.0915 µM],
COCc1cc(=O)[nH]c2cc(NC(=O)C(F)(F)F)c(C)cc12,inactive,
O=[N+]([O-])c1cccc(-c2nnc3c4ccccc4c4ccccc4n23)c1,inactive,
CCN(CC)C(=O)CSc1nnc(-c2cccc(OC)c2)o1,inactive,
OCCN(Cc1ccccc1)Cc1ccc(Cl)cc1,inactive,
COc1cccc2c1OCC(C(=O)NCc1ccc(Cl)cc1Cl)=C2,inactive,
O=C1OCCN1C(=O)[C@H]1[C@H](c2ccc(Cl)cc2)C(c2cccc(Cl)c2)=NN1c1ccc(Br)cc1,4.34% [at 0.0915 µM],
Cc1cc2oc(=O)cc(-c3ccccc3)c2c(C)c1/C=C/c1ccc(F)cc1,-8.43% [at 0.0915 µM],
CCCC1NC(=O)NC(C)=C1C(=O)OCC (centres undefined),inactive,
COc1cccc(N=c2oc3c(C)ncc(CO)c3cc2C(N)=O)c1,inactive,
O=C(NCc1ccco1)C1(c2ccc(Cl)cc2)CCCC1,inactive,
COC(=O)c1ccccc1NC(=O)CN(Cc1ccc(Cl)cc1)S(C)(=O)=O,inactive,
